# High-throughput results deposited in PubChem by National Center for Advancing Translational Sciences (NCATS).
# TDP43 rescue – TDP-43 toxicity inhibition in yeast | TDP-43 expressing yeast growth rescue, BacTiter-Glo, 24 h | Potency, µM (highest dose often 46.1 µM), most hits filed as activators | actives 1.8% (n = 410,000) | AID 652104; further: nearly all actives have a fitted effect of over 50% in size
#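 Galactose-induced TDP-43 yeast, OD600=0.02, compound pinned; 24 hr, 30 deg C; BacTiter-Glo luminescence for growth. Inhibitors of TDP-43 toxicity read as activators.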
# Abeta yeast res – A-beta toxicity reversal in yeast; Potency, µM (titrated, usually from 46.1 µM), hits mostly activators; yeast expressing A-beta42, growth rescue, OD600, 48 h; response scale: 0% DMSO, 100% iron-clioquinol control; actives 0.063% (n = 410,000); further: nearly all actives have a fitted effect of over 55% in size
#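 Yeast growth medium received pinned compounds, then yeast cells expressing toxic A-beta were added; plates incubated at 30 C for 48 hr. Growth read as absorbance at 600 nm, normalized to DMSO and equimolar FeCl3 plus clioquinol controls.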
# aSyn rescue – rescues yeast growth from alpha-synuclein toxicity | Potency, µM (doses to about 46.1 µM), actives largely listed as activators | actives 0.14% (n = 370,000) | Yeast expressing alpha-synuclein, growth rescue, BacTiter-Glo, 24 h | AID 652106; further: nearly all actives have a fitted effect of over 65% in size
#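 Readout is rescue of growth in alpha-synuclein-expressing yeast, so inhibitors of toxicity appear as activators. Growth after 24 hr at 30 deg C in galactose medium is quantified by luminescence.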
# PTAP TSG101 blk – blocks PTAP/TSG101 interaction to inhibit HIV-1 budding | 340,000 tested, under 10 active | AID 493005 | Fluorescence polarization, FITC-PTAP peptide / Tsg101 binding | Potency, µM (series often up to 115 µM), most hits filed as inhibitors; active means well fitted inhibition curve with a large enough effect in the main read-out, with a control signal flat, not every such curve was filed as active; inconclusive means small, poorly fitted or top-dose-only effect, or effect the other way, or a change in a side signal; inactive means no such curve, though single readings can be large or run the other way
# Target sequence (Q99816 whole entry, looked up): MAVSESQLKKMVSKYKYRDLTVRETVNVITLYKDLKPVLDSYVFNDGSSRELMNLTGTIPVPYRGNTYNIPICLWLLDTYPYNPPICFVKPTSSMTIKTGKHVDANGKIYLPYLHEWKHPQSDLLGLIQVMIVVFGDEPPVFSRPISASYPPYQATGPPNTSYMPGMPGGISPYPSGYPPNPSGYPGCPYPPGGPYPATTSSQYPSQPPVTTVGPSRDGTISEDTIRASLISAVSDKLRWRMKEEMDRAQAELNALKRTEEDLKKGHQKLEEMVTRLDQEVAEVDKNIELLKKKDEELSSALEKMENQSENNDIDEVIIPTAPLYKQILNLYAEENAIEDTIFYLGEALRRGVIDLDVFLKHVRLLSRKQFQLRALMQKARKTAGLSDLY
#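 Fluorescence anisotropy tracks displacement of a FITC-tagged PTAP peptide (50 nM) from the Tsg101 binding domain (10 uM), following a 20 min room-temperature incubation at pH 7.5.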
# FUS suppressor – rescues growth of FUS-expressing yeast | S. cerevisiae FUS-expressing, growth rescue, OD600, 24 h | Potency, µM (titrated, usually from 76.6 µM), usual class: activators | actives 0.24% (n = 390,000); further: nearly all actives have a fitted effect of over 55% in size
#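 Cultures pregrown in 2.5% raffinose medium are shifted to minimal medium containing 2% galactose to express toxic FUS. Compounds are tested at several concentrations. After 24hr at 30C, growth is quantified at 600 nm absorbance.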
# Numbers stand for hits; - = inactive; ? = inconclusive; . = no result shown; [ ] = dose if it differs, or a comment. Most compounds without a hit are left out; they make up all but 2.1% or so of the library. Unless noted, the call rests on the fitted dose curve; in most records, active means well fitted curve in the direction sought with a large enough effect; inconclusive means small, poorly fitted or top-dose-only effect, or another doubt; inactive means no such curve, though single readings can be large; an effect the other way counts as inactive or inconclusive.
SMILES,TDP43 rescue,Abeta yeast res,aSyn rescue,PTAP TSG101 blk,FUS suppressor
C#CCNC(=O)C1=C[C@@H](c2cn(C(C)=O)c3ccccc23)C[C@@H](OCc2ccc(CO)cc2)O1,-,-,-,-,?
Cc1ccc(Sc2c([N+](=O)[O-])ncn2C)cc1,10µM,-,-,-,-
CCN(CC)c1ccc(C(=C2C=CC(=[N+](CC)CC)C=C2)c2ccc(S(=O)(=O)O)cc2S(=O)(=O)[O-])cc1,-,-,-,-,32µM
Cc1ccsc1C(=O)Nc1cc(Cl)ccc1-n1cncn1,17.8µM,-,-,-,-
COc1cccc(C(=O)NNC(=O)c2ccc3ccccc3c2)c1,-,-,-,-,-
CN1C(C(=O)N2CCc3ccccc3C2)=CC(c2ccc(F)cc2)=NS1(=O)=O,13µM,-,-,-,-
CC(=O)c1ccc(-c2cnc3c(NC=O)cc(-c4ccccc4Oc4ccccc4)cn23)cc1,?,-,-,.,25µM
CC1=C(C(=O)Nc2cc(Cl)ccc2C)C2(CCCCC2)OC1=O,35µM,-,.,.,-
CC(Sc1cnc2ccccc2n1)C(=O)O (configuration not stated),-,-,-,-,-
Cc1ccc(O)c(-c2n[nH]c3c2C(c2ccc(F)cc2)N(Cc2ccco2)C3=O)c1 (configuration not stated),-,?,.,.,?
COc1cccc(C(=O)Oc2ccc3ccc(O)cc3c2)c1,20µM,-,-,-,-
CC(C)(C)c1ccc(S(=O)(=O)N2CCC(Oc3ccc(-n4cnnn4)cc3)CC2)cc1,-,-,.,.,-
CCOc1ccc(OCCN2C(=O)NC3(CCCc4ccccc43)C2=O)cc1 (configuration not stated),35µM,-,-,-,-
CCn1cc(C(=O)NC(=S)Nc2ccccc2Br)cn1,14.1µM,-,-,-,-
O=C1Cc2cc([N+](=O)[O-])ccc2N1c1c(Cl)cccc1Cl,20µM,-,-,-,-
O=C1NC[C@@H](CCCCN2C[C@H](Cc3ccccc3)N(CCc3ccc(O)cc3)C(=O)C2=O)N(Cc2ccccc2)C1=O,-,-,-,.,-
COCCn1c(SCc2cnc(-c3ccccc3)s2)nnc1-c1ccncc1,-,-,-,-,-
Cn1c(Nc2ccc(F)cc2)nc2ccccc21,-[1.82 µM],-,-,-,-
Cn1ncc(C(=O)Nc2ccc(OC(F)(F)F)cc2)c1-n1cccc1,13µM,-,-,-,-
Cc1cccc(NC(=S)NC(=O)Cc2ccccc2)c1C,?,7.94µM,-,-,-
O=C(O)C=C1CCN(c2ncc(C(F)(F)F)cc2Cl)CC1,13µM,-,-,-,-
CCNC(=O)C(=O)N/N=C/c1cc([N+](=O)[O-])ccc1O,20µM,-,?,-,-
COc1cccc(C(=O)Nc2cc(NC(=O)c3ccco3)ccc2OC)c1,?,-,-,-,-
COc1ccc(N(CC(=O)N2CCN(c3ccc(F)cc3)CC2)S(=O)(=O)c2c(C)nn(C)c2C)cc1,-,-,.,.,-
CNc1ccc(C=O)cc1Cl,.,.,-,.,.
SMILES,TDP43 rescue,Abeta yeast res,aSyn rescue,PTAP TSG101 blk,FUS suppressor
CC1(C)Cc2cccc(OCC(=O)Nc3ccccc3F)c2O1,?,-,?,-,-
Cc1ccccc1CN1CCc2c(OCC(=O)N3CCCc4ccccc43)cccc2C1=O,13µM,-,-,-,-
CCC(C)NC(=O)c1c(N)n(/N=C/c2cccnc2)c2nc3ccccc3nc12 (configuration not stated),14µM,-,-,-,-
COC(=O)C1=C(C)NC(=O)C1(NC(=O)c1cc(OC)c(OC)c(OC)c1)C(F)(F)F (configuration not stated),-,-,.,.,-
CC(C)NC(=O)C1(N2C(=O)c3ccccc3C2=O)CCCC1,11µM,-,-,-,-
CCOc1ccc(CNC(=O)c2cc3cc(S(=O)(=O)N4CCCCC4)ccc3n2C)cc1,-,-,.,.,?
CCCC1CC(C)(c2csc(Nc3ccc(OCC)cc3)n2)OC1=O (configuration not stated),18µM,-,-,-,-
CCOc1ccc2nc(N(Cc3cccnc3)C(=O)c3cccs3)sc2c1,14µM,-,.,.,-
O=C(c1cc(-c2ccc3c(c2)OCO3)on1)N1CCN(c2ccc(F)cc2)CC1,-,-,-,-,-
COC(=O)c1cc(C(=O)c2ccc(Cl)cc2Cl)cn1C,11µM,-,-,-,-
Cc1cccc(CN2C(=O)c3ccccc3S(=O)(=O)c3ccc(C(=O)N4CCN(c5cc(C)ccc5C)CC4)cc32)c1,-,-,.,.,-
Cc1cc(C)cc(NC(=O)Cn2c(C(F)(F)F)nc3ccccc32)c1,-,-,-,.,-
CCOC(=O)n1c(=O)n(Cc2ccccc2Cl)c2ccccc21,-,-,-,-,-
O=C(Nc1ccccc1Oc1ccccc1)c1cccc([N+](=O)[O-])c1,14µM,-,?,-,-
O=C(O)c1ccc2nc(-c3cc4cc(Cl)ccc4oc3=O)[nH]c2c1,-,-,.,.,-
COc1ccc(-n2c(-c3cnccn3)n[nH]c2=S)cc1,-,-,3.55µM,.,-
Cc1nc(CC(=O)c2ccc(O)cc2O)cs1,-,-,-,-,-
CC(C)c1ccc(C2CC(c3ccc(Br)cc3)=NN2C(N)=S)cc1 (configuration not stated),-,10µM,-,-,-
CNC(=O)c1cc(-c2cccs2)on1,.,.,-,.,.
Cc1cccc(Cn2c(=O)oc3ccc(C)cc32)c1,20µM,-,-,-,-
COc1ccccc1-c1cc(C(=O)N2CCN(c3ccccc3)CC2)no1,17.8µM,-,-,-,?
COc1cccc(CNC(=O)c2c(C)nn(-c3ccc(F)cc3)c2-n2cccc2)c1,?,-,-,.,-
CN(CCCOC(=O)CC1C=CCC1)C1CN(Cc2cn(Cc3ccccc3Cl)nn2)S(=O)(=O)C1 (configuration not stated),.,.,.,.,-
Cc1ccsc1C(=O)N1CCC1(C)C(=O)Nc1cccc(C#N)c1 (configuration not stated),-,-,-,.,-
COc1ccc(NC(=O)c2cc(C(C)=O)n3ccccc23)cc1Cl,-,-,.,.,-
SMILES,TDP43 rescue,Abeta yeast res,aSyn rescue,PTAP TSG101 blk,FUS suppressor
NCc1cn(Cc2ccccc2)nc1-c1ccccc1,.,.,-,.,.
O=S(=O)(Nc1ccc(C(O)(C(F)(F)F)C(F)(F)F)cc1)c1cccc2ccccc12,35µM,-,-,.,-
O=c1oc(CCO)cc2ccc(C#Cc3ccsc3)cc12,18µM,-,-,-,-
Cn1cc(C(=O)c2ccc(Cl)cc2Cl)cc1C=O,-,-,-,-,-
CCOc1cc(C2Nc3ccccc3C(=O)N2Cc2ccco2)ccc1O (configuration not stated),.,.,-,.,.
CC1(C)CC(=O)c2cc(-c3nc(-c4ccc(Br)cc4)cs3)c(=O)n(-c3ccccc3)c2C1,-,-,.,.,-
CN1/C(=C\C(=O)COC(=O)c2ccccc2O)C(C)(C)c2ccccc21,-,-,-,-,-
